# In paper PMC11062922 (Nature Chemical Biology, 2023):
# Like-named read-outs stand apart in the source and are kept apart here.
# Legend:
# Set-up in all cases: species or system human, MV4-11 + K-562 + COLO205 + SK-N-BE2 + OVCAR-8
# CDK7 = conditions: read-out: apparent Kd; compound concentrations:100 nM and 1000 nM (sheet 'Samples'); n = 1
# ERCC2 = conditions: read-out: apparent Kd; compound concentrations:100 nM and 1000 nM (sheet 'Samples'); n = 1
# MAPK10 = conditions: read-out: apparent Kd; compound concentrations:100 nM and 1000 nM (sheet 'Samples'); n = 1
# MAPK14 = conditions: read-out: apparent Kd; compound concentrations: 100 nM and 1000 nM (sheet 'Samples'), CATDS: 0.27428845343206798; n = 1
# MAPK9 = conditions: read-out: apparent Kd; compound concentrations:100 nM and 1000 nM (sheet 'Samples'); n = 1
# MAPKAPK2 = conditions: read-out: apparent Kd; compound concentrations:100 nM and 1000 nM (sheet 'Samples'); n = 1
# NLK = conditions: read-out: apparent Kd; compound concentrations:100 nM and 1000 nM (sheet 'Samples'); n = 1
# PIP4K2C = conditions: read-out: apparent Kd; compound concentrations:100 nM and 1000 nM (sheet 'Samples'); n = 1
# PRKAA2 = conditions: read-out: apparent Kd; compound concentrations:100 nM and 1000 nM (sheet 'Samples'); n = 1
# TNK2 = conditions: read-out: apparent Kd; compound concentrations:100 nM and 1000 nM (sheet 'Samples'); n = 1
# CDKL5 = conditions: read-out: apparent Kd, compound concentrations: 100 nM and 1000 nM (sheet 'Samples'), n = 1
# CLK1 = conditions: read-out: apparent Kd, compound concentrations: 100 nM and 1000 nM (sheet 'Samples'), n = 1
# CLK2 = conditions: read-out: apparent Kd; compound concentrations: 100 nM and 1000 nM (sheet 'Samples'), CATDS: 0.135718758721844; n = 1
# GSK3A = conditions: read-out: apparent Kd, n = 1
# GSK3B = conditions: read-out: apparent Kd, n = 1
# ICK = conditions: read-out: apparent Kd; compound concentrations: 100 nM and 1000 nM (sheet 'Samples'), CATDS: 0.107034687138564; n = 1
# PRKCA = conditions: read-out: apparent Kd; compound concentrations: 100 nM and 1000 nM (sheet 'Samples'), CATDS: 8.3091420111897102E-2; n = 1
# PRKCB = conditions: read-out: apparent Kd; compound concentrations: 100 nM and 1000 nM (sheet 'Samples'), CATDS: 7.1835327532873305E-2; n = 1
# PRKCD = conditions: read-out: apparent Kd; compound concentrations: 100 nM and 1000 nM (sheet 'Samples'), CATDS: 8.6510432478471705E-2; n = 1
# PRKCQ = conditions: read-out: apparent Kd; compound concentrations: 100 nM and 1000 nM (sheet 'Samples'), CATDS: 8.9522770196270404E-2; n = 1
# CLK4 = conditions: read-out: apparent Kd; compound concentrations: 100 nM and 1000 nM (sheet 'Samples'), CATDS: 8.9493688970087706E-2; n = 1
# CSNK1A1 = conditions: read-out: apparent Kd; compound concentrations: 100 nM and 1000 nM (sheet 'Samples'), CATDS: 7.1676757807884198E-2; n = 1
# CSNK1D = conditions: read-out: apparent Kd; compound concentrations: 100 nM and 1000 nM (sheet 'Samples'), CATDS: 0.23797441251711701; n = 1
# CSNK1E = conditions: read-out: apparent Kd; compound concentrations: 100 nM and 1000 nM (sheet 'Samples'), CATDS: 0.17923780337449699; n = 1
# DYRK1A = conditions: read-out: apparent Kd; compound concentrations: 100 nM and 1000 nM (sheet 'Samples'), CATDS: 7.8911513629173299E-2; n = 1
# MAPK8 = conditions: read-out: apparent Kd; compound concentrations: 100 nM and 1000 nM (sheet 'Samples'), CATDS: 6.0987882625533299E-2; n = 1
# MELK = conditions: read-out: apparent Kd; compound concentrations: 100 nM and 1000 nM (sheet 'Samples'), CATDS: 6.0030175657403803E-2; n = 1
# NQO2 = conditions: read-out: apparent Kd; compound concentrations: 100 nM and 1000 nM (sheet 'Samples'), CATDS: 6.6170323393418801E-2; n = 1
# RIOK2 = conditions: read-out: apparent Kd; compound concentrations: 100 nM and 1000 nM (sheet 'Samples'), CATDS: 9.8324164530309899E-2; n = 1
# TGFBR2 = conditions: read-out: apparent Kd; compound concentrations: 100 nM and 1000 nM (sheet 'Samples'), CATDS: 8.1907636331175093E-2; n = 1
# CDK6 = conditions: read-out: apparent Kd; compound concentrations:100 nM and 1000 nM (sheet 'Samples'); n = 1
# DJA1 = system: T1, DJA1; conditions: read-out: apparent Kd; compound concentrations:100 nM and 1000 nM (sheet 'Samples'); n = 1
# T1 construct: gene DNAJA1
# GARS = conditions: read-out: apparent Kd; compound concentrations:100 nM and 1000 nM (sheet 'Samples'); n = 1
# MAP2K1 = conditions: read-out: apparent Kd; compound concentrations:100 nM and 1000 nM (sheet 'Samples'); n = 1
# NNT = conditions: read-out: apparent Kd; compound concentrations:100 nM and 1000 nM (sheet 'Samples'); n = 1
# NQO1 = conditions: read-out: apparent Kd; compound concentrations:100 nM and 1000 nM (sheet 'Samples'); n = 1
# PIK3CA = conditions: read-out: apparent Kd; compound concentrations:100 nM and 1000 nM (sheet 'Samples'); n = 1
# PIK3CD = conditions: read-out: apparent Kd; compound concentrations:100 nM and 1000 nM (sheet 'Samples'); n = 1
# PRKCZ = conditions: read-out: apparent Kd; compound concentrations:100 nM and 1000 nM (sheet 'Samples'); n = 1
# PRKD2 = conditions: read-out: apparent Kd; compound concentrations:100 nM and 1000 nM (sheet 'Samples'); n = 1
# PSMC3 = conditions: read-out: apparent Kd; compound concentrations:100 nM and 1000 nM (sheet 'Samples'); n = 1
# SMC4 = conditions: read-out: apparent Kd; compound concentrations:100 nM and 1000 nM (sheet 'Samples'); n = 1
# [1] = compound concentrations:100 nM and 1000 nM (sheet 'Samples')
structure (smiles),measurement,setting,value
Cl.Cn1c(=O)c(Oc2ccccc2)cc2cnc(NC3CCOCC3)nc21 [RO3304757-001],potency estimated from few doses,CDK7,1310 nM
same,potency estimated from few doses,ERCC2,1500 nM
same,potency estimated from few doses,MAPK10,984 nM
same,potency estimated from few doses,MAPK14,68.9 nM
same,potency estimated from few doses,MAPK9,349 nM
same,potency estimated from few doses,MAPKAPK2,64.7 nM
same,potency estimated from few doses,NLK,148 nM
same,potency estimated from few doses,PIP4K2C,896 nM
same,potency estimated from few doses,PRKAA2,1770 nM
same,potency estimated from few doses,TNK2,1160 nM
Cn1cc(C2=C(c3cn(C)c4cc(N)ccc34)C(=O)NC2=O)c2ccccc21 [RO0317511-000],potency estimated from few doses,CDKL5; CATDS: 7.1774388141359599E-2,1810 nM
same,potency estimated from few doses,CLK1; CATDS: 9.43888536674687E-2,816 nM
same,potency estimated from few doses,CLK2,386 nM
same,potency estimated from few doses,"GSK3A; compound concentrations: 100 nM and 1000 nM (sheet 'Samples'), CATDS: 0.18937077321649401",223 nM
same,potency estimated from few doses,"GSK3B; compound concentrations: 100 nM and 1000 nM (sheet 'Samples'), CATDS: 0.20850333664225901",193 nM
same,potency estimated from few doses,ICK,614 nM
same,potency estimated from few doses,PRKCA,1140 nM
same,potency estimated from few doses,PRKCB,1800 nM
same,potency estimated from few doses,PRKCD,1020 nM
same,potency estimated from few doses,PRKCQ,930 nM
FC(F)(F)CNc1nccc(-c2cnn3ncccc23)n1 [GW683003X],potency estimated from few doses,CDKL5; CATDS: 6.7048972560418404E-2,1220 nM
same,potency estimated from few doses,CLK1; CATDS: 9.1245201473329901E-2,572 nM
same,potency estimated from few doses,CLK4,596 nM
same,potency estimated from few doses,CSNK1A1,1010 nM
same,potency estimated from few doses,CSNK1D,117 nM
same,potency estimated from few doses,CSNK1E,176 nM
same,potency estimated from few doses,DYRK1A,792 nM
same,potency estimated from few doses,MAPK8,1650 nM
same,potency estimated from few doses,MELK,1740 nM
same,potency estimated from few doses,NQO2,1270 nM
same,potency estimated from few doses,RIOK2,491 nM
same,potency estimated from few doses,TGFBR2,726 nM
COc1cccc(C2=C(Nc3cccc(C(=O)O)c3)C(=O)NC2=O)c1 [SB-390770],potency estimated from few doses,CDK6,2180 nM
same,potency estimated from few doses,DJA1,842 nM
same,potency estimated from few doses,GARS,1360 nM
same,potency estimated from few doses,GSK3A; [1],830 nM
same,potency estimated from few doses,GSK3B; [1],859 nM
same,potency estimated from few doses,MAP2K1,2350 nM
same,potency estimated from few doses,NNT,1120 nM
same,potency estimated from few doses,NQO1,2210 nM
same,potency estimated from few doses,PIK3CA,226 nM
same,potency estimated from few doses,PIK3CD,130 nM
same,potency estimated from few doses,PRKCZ,1580 nM
same,potency estimated from few doses,PRKD2,1720 nM
same,potency estimated from few doses,PSMC3,907 nM
same,potency estimated from few doses,SMC4,986 nM
